Among the data in PubChem BioAssay (EPA / NIEHS) are outcome and AC50 values, retold here.

Molecules are shown by their SMILES. Where a structure was tested more than once in an assay, its records may differ in their call. Active and inactive are the calls of the source. How the source made its calls: active means hit-call score of the fitted dose curve at least 0.9, where 1 is the maximum; inactive means score below 0.9.

The assay in a line: ATG_ISRE_CIS: Attagene CIS-FACTORIAL HepG2 Assay for human Interferon Regulatory Factor 1 (IRF1) binding to an Interferon-Stimulated Response Element (ISRE) (AID 2282948). The settings on record: HepG2 ISRE cis-reporter (Attagene), mRNA transcription readout; actives raise or lower the signal. The protocol: ATG_CIS is a cell-based, multiplexed-readout assay that uses HepG2, a human liver cell line, with measurements taken at 24 hours after chemical dosing in a 24-well plate.ATG_ISRE_CIS is one of 52 assay component(s) measured or calculated from the ATG_CIS assay. It is designed to make measurements of mRNA induction, a form of inducible reporter, as detected with fluorescence intensity signals by Reverse transcription polymerase chain reaction (RT-PCR) and Capillary electrophoresis technology.Data from the assay component ATG_ISRE_CIS was analyzed into 1 assay endpoint. This assay endpoint, ATG_ISRE_CIS, was analyzed with bidirectional fitting relative to DMSO as the negative control and baseline of activity. Using a type of inducible reporter, measures of mRNA for gain or loss-of-signal activity can be used to understand the reporter gene at the transcription factor-level as they relate to the gene IRF1. Furthermore, this assay endpoint can be referred to as a primary readout, because this assay has produced multiple assay endpoints where this one serves a reporter gene function. To generalize the intended target to other relatable targets, this assay endpoint is annotated to the dna binding intended target family, where the subfamily is interferon regulatory factors.
Human liver HepG2 cells are transiently transfected with multiple reporter transcription units (MRTUs) in 6-well plates using FuGene 6 reagent (Roche; 3 ml FuGene/1 mg DNA). The MRTU constructs are regulated by a cis-regulating element (promoter). […] A major difference between the CIS and TRANS system is that in CIS activities of endogenous TFs are measured, whereas the TRANS assay evaluates changes in activities of exogenous, chimeric NR-Gal4 proteins. […] At the end of 24 hour incubation, total RNA was isolated using TriZol reagent (Invitrogen). The isolated RNA is then reverse-transcribed using oligo(dT) primer and Mo-MLV reverse transcriptase (Invitrogen) with DNAse I (Ambion) treatment for 30 min. The one-tenth of the produced cDNA was amplified by PCR using Taq DNA polymerase (Invitrogen) and two reporter sequence-specific primers. The PCR products were fluorescently labeled by primer extension with 6-arboxyfluorescein (6-FAM) 5'-labeled reporter sequence-specific primer (2 min at 95 C, 20 s at 68 C and 10 min at 72 C) and these products were digested with 5U of HpaI (New England Biolabs) for 2h at 37 C. The fragments were purified using Qiaquick PCR columns (Qiagen), analyzed on an ABI 3130xL genetic analyzer (Applied Biosystems) with peak positions identified by using a set of X-rhodamine (ROX)-labeled MapMarker1000 molecular weight standards (BioVentures). The raw capillary electrophoresis data was processed using Attagraph software (Attagene).
As for `CCN(CCO)CCO`, the result was inactive. The same measure, in the same setting: for `Nc1nc(N)nc(Cl)n1` the value was “inactive”; for `CCOC(=O)Cc1ccccc1`, “inactive”. On the same count and under the same terms, the result for `CCOP(=S)(OCC)Oc1ccc(Cl)cc1Cl` reads “inactive”.

As to `CC(C)(C)c1ccc(CCOc2ncnc3ccccc23)cc1`, the result was inactive. With `Oc1cc(Cl)c(Cl)cc1Cl`, the compound was called inactive. As for `O=C1C=CC(=O)c2ccccc21`, the result was inactive. For the compound `Clc1cc(C(Cl)(Cl)Cl)cnc1Cl`, the AC50 is 9.08 µM (active). As for `N#Cc1ccccc1N`, the result was inactive. `O=C(CCl)NCO`: the call was inactive. On the same count and under the same terms, the result for `CCCCN(CCCCO)N=O` reads “inactive”. For the compound `Nc1ccc(N)cc1`, the result was inactive and the AC50 is 100 µM (active). For `CC1(C)COP(Oc2ccccc2)OC1`, the compound was called inactive. With `CCOCn1c(-c2ccc(Cl)cc2)c(C#N)c(Br)c1C(F)(F)F`, the concentration at half-maximal activity (AC50) was 1.42 µM (active). `OC[P+](CO)(CO)CO`: the compound was classed as inactive. Consider `O=C(NC(=O)c1c(F)cccc1F)Nc1ccc(Cl)cc1`, for which the call was inactive. On the same count and under the same terms, for `CC[N+](CC)(CC)CC` the value was “inactive”. The same measure, in the same setting: the result for `O=[N+]([O-])c1ccc(Cl)c([N+](=O)[O-])c1` reads “inactive”.

On to `Cc1cc(C(F)(C(F)(F)F)C(F)(F)F)ccc1NC(=O)c1cccc(I)c1C(=O)NC(C)(C)CS(C)(=O)=O`, for which the compound was called inactive. In the case of `O=[N+]([O-])c1ccc(Nc2ccccc2)cc1`, the half-maximal activity concentration (AC50) was 130 µM (active). In the case of `OC(Cc1ccccc1Cl)(Cn1cncn1)C1(Cl)CC1` (stereo not given), the compound was called inactive. As to `CCOP(=O)(OCC)OC(=CCl)c1ccc(Cl)cc1Cl`, the compound was called inactive. Consider `C=C(C)C(=O)OCCCCOC(=O)C(=C)C`, for which the compound was classed as inactive. In the case of `O=[N+]([O-])c1ccccc1O`, the compound was classed as inactive.

`Cc1cc(Cl)ccc1OCCCC(=O)O`: the outcome was inactive. Still for that read-out and setting: for `CCN(N=O)C(N)=O` the value was “inactive”; for `Clc1cnc(Oc2ccc(Oc3ncc(Cl)cc3Cl)cc2)c(Cl)c1`, “inactive”; for `C[C@]12CC[C@@H](O)C[C@@H]1CC[C@@H]1[C@@H]2CC[C@]2(C)C(=O)CC[C@@H]12`, “inactive”.

For `N#CS`, the result was inactive. Turning to `CCOP(=S)(OCC)SCSc1cc(Cl)ccc1Cl`, the result was inactive. On to `c1cc[c]([Sb]([c]2ccccc2)[c]2ccccc2)cc1`, for which the call was inactive.

Regarding `CN(C)c1ccc(N=O)cc1`, the AC50 is 9.25 µM (active). The same measure, in the same setting: for `O=S(=O)(C(Cl)(Cl)Cl)C(Cl)(Cl)Cl` the value was 16.4 µM (active). Regarding `CCCCCCCCCCCCCl`, the compound was called inactive. In the case of `CC(C)(C)c1cc([N+](=O)[O-])cc(C(C)(C)C)c1O`, the result was inactive. Still for that read-out and setting: for `O=NN1CCCCCCC1` the value was “inactive”. As for `O=C(CCl)Nc1ccccc1`, the half-maximal activity concentration (AC50) is 54.9 µM (active). For the compound `CC(C)[N+](=O)[O-]`, the compound was called inactive. Still for that read-out and setting: for `CCCCC(CC)COC(=O)Cl` (stereo not given) the value was “inactive”.

The AC50 is the concentration giving half of the maximal activity seen.
